PKM2 act: qHTS Assay for Activators of Human Muscle isoform 2 Pyruvate Kinase; Potency, µM (series often up to 57.5 µM), most hits filed as activators; hit rate 0.34% among 260,000; purified PKM2, Kinase-Glo ATP luminescence, activation; response scale: 0% is enzyme alone, no compound; further: nearly all actives have a fitted effect of over 55% in size
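Purified hPK-M2 (>95%) run at intermediate activity with 0.1 mM ADP and 0.5 mM PEP in 50 mM imidazole pH 7.2, KCl, MgCl2; 1 h room temperature. ATP formed read by Kinase-Glo luminescence; normalized to uninhibited and no-enzyme controls.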
BLM inh-1: qHTS Assay for Inhibitors of Bloom's syndrome helicase (BLM); hit rate 0.2% among 350,000; RecQ-like DNA helicase BLM (Homo sapiens), P54132; Potency, µM (highest dose often 56.1 µM), hits mostly inhibitors; recombinant BLM DNA unwinding, fluorescence dequenching; further: nearly all actives have a fitted effect of over 35% in size
JMJD2E inh: qHTS Assay for Inhibitors of Human Jumonji Domain Containing 2E (JMJD2E). JMJD2E catalytic domain, FDH-coupled NADH fluorescence (FDH is formaldehyde dehydrogenase). Potency, µM (series often up to 57.1 µM), actives largely listed as inhibitors. hit rate 1.6% among 230,000; active means well fitted inhibition curve with a large enough effect, not every such curve was filed as active; inconclusive means small, poorly fitted or top-dose-only effect, or another doubt; inactive means no such curve, though single readings can be large or run the other way; further: nearly all actives have a fitted effect of over 50% in size
Target sequence (B2RXH2 1-337 limits assumed): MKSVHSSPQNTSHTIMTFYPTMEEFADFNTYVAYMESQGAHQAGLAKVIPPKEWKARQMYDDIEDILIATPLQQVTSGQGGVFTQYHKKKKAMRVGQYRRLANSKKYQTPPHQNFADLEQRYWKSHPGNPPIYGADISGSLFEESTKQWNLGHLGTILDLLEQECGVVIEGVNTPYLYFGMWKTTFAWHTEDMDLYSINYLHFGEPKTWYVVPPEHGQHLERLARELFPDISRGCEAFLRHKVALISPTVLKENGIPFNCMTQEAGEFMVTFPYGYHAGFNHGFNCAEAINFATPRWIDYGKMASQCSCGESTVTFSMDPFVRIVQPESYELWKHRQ
APE1 inh: qHTS Assay for Inhibitors of the Human Apurinic/apyrimidinic Endonuclease 1 (APE1); recombinant APE1, TAMRA/BHQ-2 abasic DNA cleavage fluorescence; Potency, µM (doses to about 65.8 µM), usual class: inhibitors; hit rate 0.35% among 350,000; AID 2517, 2012; further: nearly all actives have a fitted effect of over 55% in size
Target sequence (P27695 whole entry, looked up): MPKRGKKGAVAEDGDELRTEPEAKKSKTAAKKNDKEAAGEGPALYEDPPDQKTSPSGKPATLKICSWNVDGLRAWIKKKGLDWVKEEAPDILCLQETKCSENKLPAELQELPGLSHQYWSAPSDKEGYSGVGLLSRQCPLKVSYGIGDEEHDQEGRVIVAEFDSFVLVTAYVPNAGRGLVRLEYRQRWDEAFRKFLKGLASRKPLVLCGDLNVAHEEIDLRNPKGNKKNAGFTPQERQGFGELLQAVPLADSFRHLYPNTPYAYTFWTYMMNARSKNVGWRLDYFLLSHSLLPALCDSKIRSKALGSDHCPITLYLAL
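Step 1: APE1 (0.75 nM) with compound, 15 min RT. Step 2: add 50 nM fluorophore/quencher THF duplex. Step 3: three fluorescence reads 60 s apart (525/598 nm); read 3 minus read 1 = reaction progress.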
RECQ1 inh-1: qHTS Assay for Inhibitors of RecQ-Like Dna Helicase 1 (RECQ1). AID 2549, 2010. hit rate 0.54% among 240,000. RECQ1 DNA unwinding, red fluorescence kinetic read. ATP-dependent DNA helicase Q1 (Homo sapiens), P46063. Potency, µM (series often up to 57.3 µM), hits mostly inhibitors; further: nearly all actives have a fitted effect of over 30% in size
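50 nM RECQ1T1 preincubated 15 min with compound in Tris pH 8.0 buffer with MgCl2, DTT, Tween-20 and 2.5 ug/ml poly(dI-dC); started with 200 nM TAMRA/BHQ-2 forked duplex and 2 mM ATP. Unwinding read as fluorescence (525/598 nm), two reads 2 h apart.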
BLM inh-2: qHTS Confirmation Assay for Inhibitors of Bloom's syndrome helicase (BLM). shares compounds with BLM inh-1. BLM DNA unwinding, fluorescence quenching, biochemical. Potency, µM, most hits filed as inhibitors. hit rate 40% among 220;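 further: strand separation dequenches TAMRA so unwinding raises red fluorescence; series mostly up to about 69 µM; nearly all actives have a fitted effect of over 45% in size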
RECQ1 conf: Confirmation qHTS Assay for Inhibitors of RecQ-Like Dna Helicase 1 (RECQ1); Potency, µM (top dose mostly 229 µM), usual class: inhibitors; RECQ1 helicase DNA unwinding, fluorescence; hit rate 28% among 610; AID 2708, 2010; shares compounds with RECQ1 inh-1; further: nearly all actives have a fitted effect of over 45% in size
ADP FP counter: Counterscreen for RECQ1 Inhibitors: ADP Fluorescence Polarization Displacement Assay; Potency, µM (series often up to 228 µM), most hits filed as inhibitors; hit rate 27% among 530; ADP fluorescence polarization displacement counterscreen; shares compounds with RECQ1 inh-1; AID 2711, 2010; further: nearly all actives have a fitted effect of over 45% in size
RECQ1 inh-2: Confirmation qHTS Assay for Inhibitors of RecQ-Like Dna Helicase 1 (RECQ1) - Round 2 Cherry Picks. Potency, µM (titrated, usually from 119 µM), hits mostly inhibitors. recombinant RECQ1 DNA unwinding, red fluorescence. hit rate 15% among 1,100. shares compounds with RECQ1 inh-1; further: nearly all actives have a fitted effect of over 50% in size
Of the large screens only hits and unclear results are named; the others gave an inactive call (follow-up assays come after a bar, where shown). This is one part of a sample in which hits are shown more often than they occur. Unless noted, the call rests on the fitted dose curve; in most records, active means well fitted curve in the direction sought with a large enough effect; inconclusive means small, poorly fitted or top-dose-only effect, or another doubt; inactive means no such curve, though single readings can be large; an effect the other way counts as inactive or inconclusive.

COc1ccccc1Cc1nc2ccccc2nc1SCC(=O)NCc1ccccc1Cl	none (no result: PKM2 act, JMJD2E inh, APE1 inh, RECQ1 inh-1)
C#CCn1c(=O)c2c(nc(/C=C/c3cccc(OC)c3)n2C)n(CCCO)c1=O	none (no result: PKM2 act, JMJD2E inh)
Cc1ccc(S(=O)(=O)N2CCCCC2)cc1NC(=O)Cn1ccc(C(F)(F)F)n1	RECQ1 inh-1 39.8µM | RECQ1 inh-2 inactive
CN1CCN(c2ccc(Nc3c4ccccc4nc4ccccc34)cc2)CC1	BLM inh-1 20µM, APE1 inh 22.4µM, RECQ1 inh-1 12.6µM (no result: PKM2 act, JMJD2E inh) | BLM inh-2 32.4µM | RECQ1 conf 11.2µM | ADP FP counter 35.5µM
CCOC(=O)c1c(NC(C)=O)c2c3c(sc2n1Cc1cc(C)ccc1C)CCCC3	none (no result: PKM2 act, JMJD2E inh, APE1 inh, RECQ1 inh-1)
Cc1nc2c(ccc3nc(NC(=O)c4ccc5c(c4)OCCO5)sc32)s1	JMJD2E inh inconclusive, RECQ1 inh-1 20µM | BLM inh-2 30.4µM | ADP FP counter inactive | RECQ1 inh-2 44.7µM
CCC(NC(=O)NCc1ccccc1)(C(F)(F)F)C(F)(F)F	none
Oc1ccc(N=Cc2ccc(-c3cccs3)s2)cc1	BLM inh-1 inconclusive, JMJD2E inh inconclusive, APE1 inh inconclusive, RECQ1 inh-1 6.3µM | RECQ1 conf inactive | ADP FP counter 50µM
N=C1S/C(=C\c2ccco2)C(=O)N1c1ccc2c(c1)OCO2	PKM2 act inconclusive, BLM inh-1 inconclusive, APE1 inh inconclusive
CCOC(=O)c1c(-c2ccc(C)o2)csc1NC(=S)NC(=O)c1cccs1	PKM2 act inconclusive
CCn1c(=O)[nH]c2ccccc21	none (no result: PKM2 act)
Oc1ccc(Nc2nc(NCC3CCCO3)c3ccccc3n2)cc1 (stereo not drawn)	BLM inh-1 15.8µM, RECQ1 inh-1 14.1µM | BLM inh-2 14.5µM | RECQ1 conf 25.1µM | ADP FP counter inconclusive | RECQ1 inh-2 39.8µM
COc1ccc(NS(=O)(=O)c2ccc(O)c(NC(=O)c3ccc(S(=O)(=O)N4CCCC4)cc3)c2)cc1	none | RECQ1 conf inactive | ADP FP counter inactive
CCN(CC)C(=O)CC(c1ccccc1)c1ccco1 (stereo not drawn)	RECQ1 inh-1 inconclusive | RECQ1 inh-2 inconclusive
N#C/C(=C\c1ccc(N2CCOCC2)o1)c1nc2ccccc2[nH]1	BLM inh-1 22.4µM, JMJD2E inh inconclusive, APE1 inh inconclusive, RECQ1 inh-1 31.6µM | BLM inh-2 inconclusive | RECQ1 inh-2 inconclusive
CC1=Nc2ccccc2/C1=C/c1sc(=N)n(-c2nccs2)c1O	RECQ1 inh-1 18µM | RECQ1 conf inactive | ADP FP counter inactive
O=C(CSc1nc2ccccc2n1CCc1ccccc1)c1ccc(O)c(O)c1	BLM inh-1 11.2µM, JMJD2E inh 22.4µM, APE1 inh 0.891µM, RECQ1 inh-1 7.08µM | BLM inh-2 19.2µM | RECQ1 conf 44.7µM | RECQ1 inh-2 inconclusive
CN(C)c1ccc(/C=C/c2ccc3c4ccccc4ccc3[n+]2-c2ccccc2)cc1	BLM inh-1 inconclusive, JMJD2E inh inconclusive, RECQ1 inh-1 20µM | BLM inh-2 68µM | RECQ1 conf 22.4µM
O=C(O)COc1ccc(/C=N/NC(=O)c2ccc(-c3csc(Nc4ccc(Cl)cc4)n3)cc2)cc1	PKM2 act inconclusive, BLM inh-1 3.55µM, JMJD2E inh inconclusive, APE1 inh 3.55µM, RECQ1 inh-1 11.2µM | BLM inh-2 8.13µM | RECQ1 conf 7.08µM | ADP FP counter inconclusive
CN(c1ccccc1)c1ccc(/C=C(\CCC(=O)O)c2nc3ccccc3s2)cc1[N+](=O)[O-]	BLM inh-1 22.4µM, APE1 inh inconclusive, RECQ1 inh-1 inconclusive | BLM inh-2 36.3µM | RECQ1 inh-2 12.6µM
Cn1c(SCCC#N)nnc1-c1ccc(F)cc1	none
COc1ccc(NS(=O)(=O)c2cccc(NC(=O)c3ccc(S(=O)(=O)N4CCCCCC4)cc3)c2)cc1	none | RECQ1 conf inactive | ADP FP counter inactive
O=C(CSc1nc2scc(-c3ccco3)c2c(=O)n1-c1ccccc1)NCC1CCCO1 (stereo not drawn)	PKM2 act inconclusive, BLM inh-1 14.1µM, APE1 inh inconclusive, RECQ1 inh-1 inconclusive | BLM inh-2 inconclusive | RECQ1 inh-2 inconclusive
O=C(N/N=C/c1ccc(F)cc1)c1cc(-c2ccco2)nc2ccccc12	PKM2 act inconclusive, BLM inh-1 8.91µM, JMJD2E inh inconclusive, APE1 inh 4.47µM, RECQ1 inh-1 10µM | BLM inh-2 18.2µM | RECQ1 conf 39.8µM | ADP FP counter inconclusive
COc1cc(-c2cc(=O)c3c(O)c(OC)c(OC)c(OC)c3o2)cc(OC)c1OC	none
O=C(O)c1cccc(-n2cccc2/C=C2/NC(=O)N(c3ccc(Cl)cc3)C2=O)c1	PKM2 act inconclusive, BLM inh-1 3.55µM, JMJD2E inh inconclusive, APE1 inh 2µM, RECQ1 inh-1 31.6µM | BLM inh-2 14.5µM | RECQ1 conf inconclusive
CN1CCC(NC(=O)c2cnn3c2NC(=C2CC2)C=C3C(F)F)CC1	none (no result: PKM2 act, BLM inh-1, JMJD2E inh, RECQ1 inh-1)
O=[N+]([O-])/C(=C\Nc1ccccc1Cl)S(=O)(=O)c1ccccc1	none
CCN(CC)c1ccc2c(Cl)cc(=O)oc2c1	JMJD2E inh inconclusive
O=C1C(C2=NC(C(=O)O)C3C(=O)N(c4ccccc4)C(=O)C23)=C(O)c2ccccc21 (stereo not drawn)	none | RECQ1 conf inactive | ADP FP counter inconclusive
Cc1ccc(SCc2cc(=O)c3c(=O)n(-c4ccccc4)[nH]c3[nH]2)cc1	BLM inh-1 15.8µM, JMJD2E inh inconclusive, APE1 inh inconclusive, RECQ1 inh-1 inconclusive | BLM inh-2 inactive | RECQ1 inh-2 inactive
C=C(c1ccc(C(=O)O)cc1)c1cc2c(cc1C)C(C)(C)CCC2(C)C	BLM inh-1 inconclusive (no result: PKM2 act, JMJD2E inh, APE1 inh, RECQ1 inh-1) | BLM inh-2 68µM | RECQ1 conf inconclusive

Screens (PubChem BioAssay)
